Measured values taken from PubChem BioAssay (NCATS).
Inconclusive results are not listed. A call without a number means that no potency is given here. Activity calls are given as the source filed them. Unless noted, the call rests on the fitted dose curve; in most records, active means well fitted curve in the direction sought with a large enough effect; inconclusive means small, poorly fitted or top-dose-only effect, or another doubt; inactive means no such curve, though single readings can be large; an effect the other way counts as inactive or inconclusive.

Legend:
[1] = molecular target: Catechol O-methyltransferase (Homo sapiens) (UniProt P21964); test: Confirmatory Screen for Target Class Profiling of Small Molecule Inhibitors of Methyltransferases (AID 1745852; calls by dose curve; further: potency means the concentration at half of the fitted maximal effect); conditions: MTase-Glo luminescence, SAH detection, recombinant enzyme; measured here: COMT max response; stronger effect = lower value
Chain of Catechol O-methyltransferase (Homo sapiens) (P21964 whole entry, looked up): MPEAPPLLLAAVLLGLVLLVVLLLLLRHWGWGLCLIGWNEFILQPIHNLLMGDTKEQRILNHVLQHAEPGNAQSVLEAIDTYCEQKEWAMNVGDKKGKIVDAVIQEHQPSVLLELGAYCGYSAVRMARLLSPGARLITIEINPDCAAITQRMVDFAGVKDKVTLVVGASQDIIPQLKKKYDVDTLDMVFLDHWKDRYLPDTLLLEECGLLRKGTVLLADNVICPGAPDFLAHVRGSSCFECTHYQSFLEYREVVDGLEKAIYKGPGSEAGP

[2] = molecular target: Guanidinoacetate N-methyltransferase (Homo sapiens) (UniProt Q14353); test: as above; conditions: MTase-Glo luminescence, SAH detection, recombinant enzyme; activity change, negative = inhibition: at 57.3 µM (top of the series) unless noted; series mostly up to 57.3 µM
[3] = molecular target: Nicotinamide N-methyltransferase (Homo sapiens) (UniProt P40261); test: as above; conditions: MTase-Glo luminescence, SAH detection, recombinant enzyme; measured here: NNMT max response; stronger effect = lower value
Chain of Nicotinamide N-methyltransferase (Homo sapiens) (P40261 whole entry, looked up): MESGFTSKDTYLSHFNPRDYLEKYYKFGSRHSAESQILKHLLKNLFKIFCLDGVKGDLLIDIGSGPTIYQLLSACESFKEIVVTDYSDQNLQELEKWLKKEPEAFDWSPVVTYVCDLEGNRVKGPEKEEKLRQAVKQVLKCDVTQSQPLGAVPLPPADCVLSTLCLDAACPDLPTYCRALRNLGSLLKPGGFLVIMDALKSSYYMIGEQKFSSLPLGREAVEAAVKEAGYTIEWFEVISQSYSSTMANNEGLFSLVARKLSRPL

[4] = molecular target: Phenylethanolamine N-methyltransferase (Homo sapiens) (UniProt P11086); test: as above; conditions: MTase-Glo luminescence, SAH detection, recombinant enzyme; measured here: PNMT max response; stronger effect = lower value
Chain of Phenylethanolamine N-methyltransferase (Homo sapiens) (P11086 whole entry, looked up): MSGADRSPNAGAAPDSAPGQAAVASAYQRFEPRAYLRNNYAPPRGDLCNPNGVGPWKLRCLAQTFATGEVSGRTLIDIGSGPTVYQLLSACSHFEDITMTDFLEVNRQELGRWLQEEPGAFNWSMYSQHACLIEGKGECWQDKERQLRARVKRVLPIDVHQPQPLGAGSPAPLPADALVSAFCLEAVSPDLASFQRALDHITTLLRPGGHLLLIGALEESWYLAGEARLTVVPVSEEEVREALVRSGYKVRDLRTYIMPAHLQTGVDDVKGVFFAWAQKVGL

[5] = molecular target: Glutathione peroxidase 1 (Homo sapiens) (UniProt P07203); test: Primary qHTS Assay for Inhibitors of Recombinant Selenoprotein Glutathione Peroxidase 1 (GPX1) (AID 1845191); conditions: recombinant GPX1, GR-coupled NADPH fluorescence, 15 min; series mostly up to 48.8 µM; further: nearly all actives have a fitted effect of over 65% in size
Chain of Glutathione peroxidase 1 (Homo sapiens) (P07203 whole entry, looked up): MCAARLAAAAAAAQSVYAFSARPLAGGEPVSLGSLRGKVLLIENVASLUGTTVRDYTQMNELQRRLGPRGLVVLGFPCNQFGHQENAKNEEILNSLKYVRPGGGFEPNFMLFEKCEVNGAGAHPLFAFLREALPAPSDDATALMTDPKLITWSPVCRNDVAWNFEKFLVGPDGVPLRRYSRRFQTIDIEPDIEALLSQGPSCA
Summary of the method: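 NADPH consumption tracked by fluorescence at 340/450 nm between t=0 and t=15 min, room temperature. Final mix: 10 nM GPX1, 100 nM glutathione reductase, 1 mM GSH, 0.5 mM NADPH, 0.5 mM cumene hydroperoxide, 0.01% BSA; 30 min compound–enzyme preincubation.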

[6] = molecular target: Phospholipid hydroperoxide glutathione peroxidase GPX4 (Homo sapiens) (UniProt P36969); test: Primary qHTS Assay for Inhibitors of Recombinant Selenoprotein Glutathione Peroxidase 4 (GPX4) (AID 1845192); conditions: recombinant GPX4, GR-coupled NADPH fluorescence, 15 min; series mostly up to 50 µM; further: nearly all actives have a fitted effect of over 65% in size
Chain of Phospholipid hydroperoxide glutathione peroxidase GPX4 (Homo sapiens) (P36969 whole entry, looked up): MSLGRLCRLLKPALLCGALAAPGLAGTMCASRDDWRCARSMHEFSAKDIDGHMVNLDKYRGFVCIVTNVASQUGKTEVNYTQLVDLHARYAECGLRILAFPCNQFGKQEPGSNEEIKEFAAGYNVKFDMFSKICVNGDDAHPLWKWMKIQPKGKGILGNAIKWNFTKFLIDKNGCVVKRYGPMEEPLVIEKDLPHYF
Summary of the method: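 NADPH consumption followed by fluorescence at 340/450 nm, t=0 and after 15 min at room temperature. Reaction started with cumene hydroperoxide (0.5 mM final) after 30 min compound–GPX4 preincubation; final 200 nM GPX4, 100 nM GR, 1 mM GSH, 0.5 mM NADPH.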

[7] = molecular target: Luciferin 4-monooxygenase (Photinus pyralis) (UniProt P08659); test: Primary firefly luciferase (FLuc) qHTS assay for identification of artifact compounds. (AID 1845220); conditions: purified firefly luciferase, luminescence, 5 min; series mostly up to 54.1 µM; further: nearly all actives have a fitted effect of over 60% in size
Summary of the method: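 FLuc 10 nM; luciferin 10 uM; ATP 10 uM; Tris-acetate pH 7.6, Mg-acetate 10 mM; 15 min RT preincubation; 5 min reaction; luminescence.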

[8] = Primary fluorescence-based thiol-reactive (MSTI) qHTS assay for identification of artifact compounds. (AID 1845221); conditions: MSTI thiol-reactivity probe, 1 h; series mostly up to 53.8 µM; further: nearly all actives have a fitted effect of over 65% in size; further: potency means the concentration at half of the fitted maximal effect
Summary of the method: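 First, 4 uM MSTI in 2% DMSO/PBS pH 7.4 was dispensed; next, compounds were added; then plates sat 1 h at room temperature without light. Finally, emission at 598 nm was recorded.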

[9] = tested on: Nanoluciferase (engineered Oplophorus gracilirostris luciferase); test: Primary Nanoluciferase (NLuc) qHTS assay for identification of artifact compounds. (AID 1845222); conditions: NLuc-conditioned medium, Nano-Glo luminescence, 5 min; series mostly up to 54.1 µM;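 further: NLuc secreted into diluted conditioned medium of S16 cells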
Summary of the method: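 NLuc from S16 cell medium (1:55) plus test compounds, 15 min, room temperature. Luminescence after Nano-Glo (1:100) addition, 5 min.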

[10] = Primary redox qHTS assay for identification of artifact compounds. (AID 1845223); conditions: Amplex Red/HRP redox cycling with DTT, fluorescence; series mostly up to 53.8 µM
Summary of the method: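 Redox-cycling detection via DTT (250 uM final) oxidation coupled to Amplex Red (25 uM)/HRP (250 mU/mL) in HBSS. 15 min preincubation plus 30 min after DTT, room temperature. Ex/Em 525/598 nm; 4-parameter Hill fit against DMSO and 10 uM DA3003.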

Structure (SMILES): C=C1C(=O)OC2C1CCC1(C)C(O)CC=C(C)C21 (centres undefined)
- activity [1]: -60.3%
- activity change, negative = inhibition [2]: -6.03%
- activity [3]: -3.54%
- activity [4]: -2.19%
- Potency [5]: inactive
- Potency [6]: inactive
- Potency [7]: inactive
- Potency [8]: 11.9 µM (active)
- Potency [9]: inactive
- Potency [10]: inactive

Structure (SMILES): COc1ccc(CCc2nc3c(C)c(-c4c(C)noc4C)c(C)cc3n2CCN2CCOCC2)cc1
- activity [1]: 6.34%
- activity change, negative = inhibition [2]: 5.22%
- activity [3]: -28%
- activity [4]: 1.27%
- Potency [5]: inactive
- Potency [6]: inactive
- Potency [7]: inactive
- Potency [8]: inactive
- Potency [9]: inactive

Structure (SMILES): Cc1c(OCc2cccc(-c3ccc(C(=O)O)cc3)c2)cc2c(c1C)C(=O)C(C1CCCC1)C2 (centres undefined)
- activity [1]: -4.94%
- activity change, negative = inhibition [2]: -6.27%
- activity [3]: -40.4%
- activity [4]: -6.25%
- Potency [5]: inactive
- Potency [6]: inactive
- Potency [7]: inactive
- Potency [8]: inactive
- Potency [9]: inactive
- Potency [10]: inactive

Structure (SMILES): O=C(NCCCc1ccccc1)c1cccc(-c2cc(O)c3ncccc3c2)c1
- activity [1]: -82.7%
- activity change, negative = inhibition [2]: -1.73%
- activity [3]: -28.1%
- activity [4]: 4.23%
- Potency [5]: inactive
- Potency [6]: inactive
- Potency [7]: inactive
- Potency [8]: inactive
- Potency [9]: inactive
- Potency [10]: inactive

Structure (SMILES): C=C1C(OC2OC(CO)C(O)C(O)C2O)CC2C(C)(C)C(O)CCC2(C)C1CC/C(C)=C\COC(=O)CC(=O)O (centres undefined)
- activity [1]: -58.5%
- activity change, negative = inhibition [2]: 0% [at 19.1 µM]
- activity [3]: 0%
- activity [4]: 2.99%
- Potency [5]: inactive
- Potency [6]: inactive
- Potency [7]: inactive
- Potency [8]: inactive
- Potency [9]: inactive

Structure (SMILES): O=C(Nc1ccc(C(F)(F)F)cn1)N1CCN(c2ncccc2C(F)(F)F)CC1
- activity [1]: -1.28%
- activity change, negative = inhibition [2]: 0%
- activity [3]: -0.919%
- activity [4]: -60.8%
- Potency [5]: inactive
- Potency [6]: inactive
- Potency [7]: inactive
- Potency [8]: inactive
- Potency [9]: inactive
- Potency [10]: inactive

Structure (SMILES): CC(C)C[C@H](CO)Nc1nc(S[C@@H](C)c2ccccc2)nc2nc(N)sc12
- activity [1]: -3.51%
- activity change, negative = inhibition [2]: 1.87%
- activity [3]: -40.8%
- activity [4]: -2.5%
- Potency [5]: inactive
- Potency [6]: inactive
- Potency [7]: inactive
- Potency [8]: inactive
- Potency [9]: inactive
- Potency [10]: inactive

Structure (SMILES): CCC(=C(c1ccc(OCCN2CCCC2)cc1)c1ccc(OCCN2CCCC2)cc1)c1ccccc1
- activity [1]: -7.7%
- activity change, negative = inhibition [2]: -5.33% [at 12.7 µM]
- activity [3]: -3.61%
- activity [4]: -4.76%
- Potency [5]: inactive
- Potency [6]: inactive
- Potency [7]: inactive
- Potency [8]: inactive
- Potency [9]: inactive
- Potency [10]: inactive

Structure (SMILES): CCCc1cc2c(N3CCN(C4=NCC(C)(C)S4)CC3)ncnc2s1
- activity [1]: -3.43%
- activity change, negative = inhibition [2]: 1.29%
- activity [3]: -77.1%
- activity [4]: -5.27%
- Potency [5]: inactive
- Potency [6]: inactive
- Potency [7]: inactive
- Potency [8]: inactive
- Potency [9]: inactive
- Potency [10]: inactive

Structure (SMILES): O=C(c1ccccc1)c1c(O)cc(O)cc1O[C@@H]1O[C@H](CO)[C@@H](O)[C@H](O)[C@H]1O
- activity [1]: -80.6%
- activity change, negative = inhibition [2]: -2.61%
- activity [3]: -5.29%
- activity [4]: -6.01%
- Potency [5]: inactive
- Potency [6]: inactive
- Potency [7]: inactive
- Potency [8]: 13.1 µM (active)
- Potency [9]: inactive

Structure (SMILES): CCN(CC)C(=O)c1ccc(Nc2nc(OCC3CCCCC3)c3[nH]cnc3n2)cc1
- activity [1]: -18.1%
- Potency [2]: 30.4 µM (active)
- activity [3]: -75.3%
- activity [4]: -18.4%
- Potency [5]: inactive
- Potency [6]: inactive
- Potency [7]: inactive
- Potency [8]: inactive
- Potency [9]: inactive
- Potency [10]: inactive

Structure (SMILES): CC1(C)CC[C@]2(C(=O)O[C@@H]3O[C@H](CO)[C@@H](O)[C@H](O)[C@H]3O)CC[C@]3(C)C(=CCC4[C@@]5(C)CC[C@H](O[C@@H]6O[C@H](C(=O)O)[C@H](O)[C@H](O)[C@H]6O)C(C)(C)C5CC[C@]43C)[C@@H]2C1 (some centres undefined)
- activity [1]: -55%
- activity change, negative = inhibition [2]: -1.02% [at 19.1 µM]
- activity [3]: -9.04%
- activity [4]: -2.05%
- Potency [5]: inactive
- Potency [6]: inactive
- Potency [7]: inactive
- Potency [8]: inactive
- Potency [9]: inactive

Structure (SMILES): Cc1cc(NC(=O)c2cccc(NC(=O)/C=C/CN(C)C)c2)ccc1Nc1nccc(-c2cccnc2)n1
- activity [1]: -3.09%
- activity change, negative = inhibition [2]: 1.37%
- activity [3]: -3.09%
- activity [4]: -2.64%
- Potency [5]: inactive
- Potency [6]: inactive
- Potency [7]: inactive
- Potency [8]: inactive

Structure (SMILES): COc1ccc(CCN(C)CCCOc2nsc(-c3ccccc3)n2)cc1OC
- activity [1]: -5.88%
- activity change, negative = inhibition [2]: -0.0909%
- activity [3]: -34.1%
- activity [4]: -10.5%
- Potency [5]: inactive
- Potency [6]: inactive
- Potency [7]: inactive
- Potency [8]: inactive
- Potency [9]: inactive

Structure (SMILES): CC[N+]1(C/C2=C/CCCCCC2)CCC(NC(=O)C2c3cc(Cl)ccc3Oc3ccc(Cl)cc32)CC1 (centres undefined)
- activity [1]: -37.4%
- activity change, negative = inhibition [2]: 0%
- activity [3]: -28%
- activity [4]: -2.38%
- Potency [5]: inactive
- Potency [6]: inactive
- Potency [7]: inactive
- Potency [8]: inactive
- Potency [9]: inactive
- Potency [10]: inactive

Structure (SMILES): CN(C)CC1CCn2c(c(C3=C(c4cn(C)c5ccccc45)C(=O)NC3=O)c3ccccc32)C1 (centres undefined)
- activity [1]: -13.6%
- activity change, negative = inhibition [2]: -2.82%
- activity [3]: -44.5%
- activity [4]: -10.7%
- Potency [5]: inactive
- Potency [6]: inactive
- Potency [7]: inactive
- Potency [8]: inactive

Structure (SMILES): O=S1(=O)CCN(Cc2cc(NCC3CCOCC3)c3[nH]c(-c4ccccc4)cc3c2)CC1
- activity [1]: -4.1%
- activity change, negative = inhibition [2]: -1.81%
- activity [3]: -6.86%
- activity [4]: -4.93%
- Potency [5]: inactive
- Potency [6]: inactive
- Potency [7]: inactive
- Potency [8]: 1.19 µM (active)
- Potency [9]: inactive

Structure (SMILES): COC1C=C(C)C(O)(CO)C2(C)CCCC(C)(C)C12 (centres undefined)
- activity [1]: -68.4%
- activity change, negative = inhibition [2]: -5.83%
- activity [3]: -3.75%
- activity [4]: -2.37%
- Potency [5]: inactive
- Potency [6]: inactive
- Potency [7]: inactive
- Potency [8]: inactive
- Potency [9]: inactive
- Potency [10]: inactive

Structure (SMILES): CC(=O)OC/C(=C/C(=O)O)CC[C@@H]1C(C=O)=CC[C@@H]2C(C)(C)CCC[C@@]12C
- activity [1]: -75.1%
- activity change, negative = inhibition [2]: -3.55%
- activity [3]: -14%
- activity [4]: -7.72%
- Potency [5]: inactive
- Potency [6]: inactive
- Potency [7]: inactive
- Potency [8]: inactive
- Potency [9]: inactive

Structure (SMILES): NC(=O)c1ccccc1Nc1ccnc(Nc2cccc(O)c2)n1
- activity [1]: -4.04%
- activity change, negative = inhibition [2]: 1.25%
- activity [3]: -41.1%
- activity [4]: -7.27%
- Potency [5]: inactive
- Potency [6]: inactive
- Potency [7]: inactive
- Potency [8]: inactive
- Potency [9]: inactive
- Potency [10]: inactive
